Results: PubChem BioAssay (NCI)
About 83,000 compounds went through this panel and 20% of them were active in at least one assay; those are over-represented in the sample as a whole.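 Each cell line was grown in a 96-well plate and treated with one concentration of compound for 48 hours. Values below 10 were considered active.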 Unmarked numbers belong to inactive results. The source made the active and inactive calls.

Tests used:
Assay in all cases: NCI-60 one-dose screen, 48 h (100 = growth as untreated, 0 = no growth, -100 = all killed)
SK-MEL-2 melanoma = conditions: 10 µM unless noted
EKVX NSCLC = conditions: 10 µM unless noted
UO-31 renal = conditions: 10 µM unless noted
TK-10 renal = conditions: 10 µM unless noted
ACHN renal = conditions: 10 µM unless noted
CAKI-1 renal = conditions: 10 µM unless noted
A498 renal = conditions: 10 µM
HL-60(TB) leukemia = conditions: 10 µM unless noted
CCRF-CEM leukemia = conditions: 10 µM unless noted
SN12C renal = conditions: 10 µM unless noted

| SMILES | growth (SK-MEL-2 melanoma) | growth (EKVX NSCLC) | growth (UO-31 renal) | growth (TK-10 renal) | growth (ACHN renal) | growth (CAKI-1 renal) | growth (A498 renal) | growth (HL-60(TB) leukemia) | growth (CCRF-CEM leukemia) | growth (SN12C renal) |
| --- | --- | --- | --- | --- | --- | --- | --- | --- | --- | --- |
| COc1cc2c(cc1OCc1ccccc1)C(CC(C)C)=[N+](C)CC2 | 82.1% | 68.6% | 87.9% | 94% | 99.2% | 96.2% | 95.9% | 73% | 73.1% |  |
| Oc1c(O)c(Cl)c(Cl)c(Cl)c1Cl | 39.1% | 36.6% | 3.66% (active) | 73.4% |  | 81.7% | 63.7% | 24.9% | 35.3% |  |
| CNC(=O)Oc1ccc(C(C)(C)C)cc1OC(=O)NC | 70.7% | 82.1% | 94.9% | 98.2% | 106% |  | 98.8% | 85.8% | 96.6% |  |
| CCCCCCCCCCCCCCCCCC1OC[C@@H](COC(=O)O[C@@H](C(=O)O[C@H]2C[C@@]3(O)[C@@H](OC(=O)c4ccccc4)[C@@H]4[C@]5(OC(C)=O)CO[C@@H]5C[C@H](O)[C@@]4(C)C(=O)[C@H](OC(C)=O)C(=C2C)C3(C)C)[C@@H](NC(=O)c2ccccc2)c2ccccc2)O1 (some centres not stated) | 82.9% |  | 93.5% | 108% | 92.4% | 89.3% | 70.9% | 35.8% | 59.2% | 72% |
| NC(CCl)CCl | 124% |  | 93.3% | 111% | 104% | 99.3% | 111% | 123% |  | 101% |
| Cc1cc(C)c(CBr)c(C)c1 | 102% | 103% | 85.2% |  | 104% | 99.1% | 81.4% | 59.7% | 106% |  |
| O=C1CN=C(c2ccc(Cl)cc2)c2sccc2N1 | 107% |  | 84.6% | 99.7% | 104% | 97.9% | 102% | 98.3% | 97.4% | 96.2% |
| CC(C)=CCC[C@H](C(=O)O)[C@@H]1CC[C@]2(C)C3=C(CC[C@@]12C)[C@@]1(C)CC[C@H](O)C(C)(C)[C@@H]1CC3 | 91% |  | 89.8% | 93.8% | 101% | 75% | 104% | 85.1% | 109% | 102% |
| COC(=O)[C@@H](C)C[C@H](Cc1ccccc1)NC(=O)c1csc([C@@H](C[C@H](C(C)C)N(C)C(=O)C2(NC(=O)[C@H]3CCCCN3C)CCC2)OC(C)=O)n1 | 29.5% | 31.7% | 43.3% |  | 28.8% | 27.7% | -2.79% (active) | -51.8% (active) | 10% (active) |  |
| COC[C@@H]1C[C@@]2(C)[C@@H](CC[C@@H]3[C@@H]2CC[C@@]2(C)[C@H]3CC[C@]2(C)O)CC1=O | 83.2% |  | 91.1% | 85.2% | 92.6% | 94.4% | 111% | 78.6% |  | 107% |
| Cc1ccc(S(=O)(=O)F)cc1C(=O)O | 105% |  | 91.9% | 107% | 101% | 93.9% | 132% | 104% | 97.2% | 99.1% |
| COc1cc(C=Nc2cc(Cl)cc(Cl)c2)ccc1N(CCCl)CCCl | 113% |  | 66.6% | 148% | 63% | 63.3% | 65.2% | 88.1% | 56.4% | 87.6% |
| Brc1ccc2c(c1)c(-c1nc(-c3c[nH]c4ncccc34)cs1)cn2CCN1CCCCC1 | 82.7% | 66.9% | 44.8% | 81.5% |  |  | 95.7% | 66% | 50.8% |  |
| COC(=O)C1OC(Oc2ccc(N(CCCl)CCCl)cc2)C(OC(C)=O)C(OC(C)=O)C1OC(C)=O (configuration not stated) | 109% |  | 73.1% | 92.5% | 27.4% | 3.7% (active) | 104% | 40.1% | 37.2% | 62.4% |
| CCCCCCCCCCCCCCCCCC1OC[C@H](COC(=O)O[C@@H](C(=O)O[C@H]2C[C@@]3(O)[C@@H](OC(=O)c4ccccc4)[C@@H]4[C@]5(OC(C)=O)CO[C@@H]5C[C@H](O)[C@@]4(C)C(=O)[C@H](OC(C)=O)C(=C2C)C3(C)C)[C@@H](NC(=O)c2ccccc2)c2ccccc2)O1 (some centres not stated) | 75% |  | 98.1% | 99.8% | 96.2% | 81% | 72% | 23.3% | 44.8% | 56.8% |
| O=NNc1ccccn1 | 23.3% |  | 83.6% | 91% | 11.2% | 43.6% | 96.5% | 73.8% | 126% | 87.4% |
| O=C(Nc1ccncc1F)c1cn(CC2CC2)c2ccccc12 | 98.8% |  | 93.9% | 103% | 108% | 98.2% | 91% | 100% | 102% | 102% |
| Cc1cc(N(CCCl)CCCl)ccc1C=Nc1ccc(-c2csc(Cc3ccccc3)n2)cc1 | 109% |  | 30.7% | 84.5% | 50.8% | 25.4% | -45.8% (active) | 30.7% | 33.9% | 49% |
| CC(C)=CCC/C(C)=C/C=N\N=C(/N)N[N+](=O)[O-] | 92.9% |  | 69.7% | 87.4% | 109% | 84.9% | 83.9% | 113% | 93.3% | 100% |
| CCCC(C)C1(CC)C(=O)NC(=O)N(C)C1=O (configuration not stated) | 85.4% | 105% | 82.3% |  | 107% | 95.7% | 91.8% | 94.8% | 93.9% |  |
| CC(=O)O[C@H]1CC[C@H]2[C@@H]3CC=C4c5nc(-c6ccccc6)sc5CC[C@]4(C)[C@H]3CC[C@]12C | 82% |  | 78.2% | 92.4% | 91.8% | 67.5% | 75.2% | 82.1% | 28.4% | 85.5% |
| CCOC(=O)c1c(C)n(Cc2ccccc2)c2cc(CN(C)C)c(O)cc12 | 92.1% |  | 43.8% | 68.8% | 81.5% | 61.6% | 43.2% | 62% | 41.2% | 57.8% |
| CCC1CN1CCCCN1CC1CC (configuration not stated) | 118% |  | 92.6% | 104% | 100% | 99.6% | 115% | 123% |  | 95.2% |
| O=C(O)CNC(=O)C(Cl)(Cl)Cl | 111% |  | 87.6% | 95.6% | 92.7% | 89.1% | 96.2% | 80.8% |  | 100% |
| CCCc1cc(O)c2c3c(c(=O)oc2c1)CN(C)CC3 | 97.7% |  | 22.7% | 47.3% | 44.6% | 4.68% (active) | 15.4% | 6% (active) | 18.8% | 39.1% |
| NC(=O)C(Br)c1ccccc1 (configuration not stated) | 83.9% |  | 102% | 91.2% | 87.2% | -46% (active) | 87.4% | 97.7% | 60.6% | 88.7% |
| O=[N+]([O-])c1ccc(OP(=O)(CCl)N(CCCl)CCCl)cc1 (configuration not stated) | 81.9% |  | 84.4% | 99.6% | 101% | 95.2% | 109% | 94.4% |  | 112% |
| C=CCn1cc(C=C2C(=O)N(C)C(=O)N(C)C2=O)c2ccccc21 | 102% |  | 78.2% | 120% | 98.9% | 90.3% | -90.6% (active) | 121% | 87.9% | 102% |
| CCCCCCCC[N+](C)(CCCCCCCC)CCCCCCCC | -94.1% (active) |  | -100% (active) | -100% (active) | -93.6% (active) | -98.6% (active) | -100% (active) | 32% | 85.7% | -86.5% (active) |
| CC1CN1CCCCN1CC1C (configuration not stated) | 80.6% |  | 98.4% | 88.8% | 107% | 102% | 107% | 77.4% |  | 109% |
